Assay outcomes: PubChem BioAssay, several laboratories
aDG glyco act: increases alpha dystroglycan glycosylation; Pro5-aDG cells, alpha-DG glycosylation AlphaScreen (IIH6); 0% Pro5, 100% B10-LARGE cell signal; activation, % at 10 µM; 360,000 tested, 0.22% active; AID 624168;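 active means activation of at least 8% versus controls, or a plate z-score of at least 8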;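 further: Pro5 are CHO cells carrying HIG-tagged alpha-DG that lacks glycosylation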
A3G deaminase: APOBEC3G (human) deaminase inhibition; inhibition, % at 20 µM; AID 493012; 330,000 tested, 0.28% active; Q9HC16; recombinant A3G, ssDNA deamination FAM/TAMRA fluorescence;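 active means inhibition of at least 40% at 20 µM, with no more than 30% in the related APOBEC3A deaminase screen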
Target sequence (Q9HC16 whole entry, looked up): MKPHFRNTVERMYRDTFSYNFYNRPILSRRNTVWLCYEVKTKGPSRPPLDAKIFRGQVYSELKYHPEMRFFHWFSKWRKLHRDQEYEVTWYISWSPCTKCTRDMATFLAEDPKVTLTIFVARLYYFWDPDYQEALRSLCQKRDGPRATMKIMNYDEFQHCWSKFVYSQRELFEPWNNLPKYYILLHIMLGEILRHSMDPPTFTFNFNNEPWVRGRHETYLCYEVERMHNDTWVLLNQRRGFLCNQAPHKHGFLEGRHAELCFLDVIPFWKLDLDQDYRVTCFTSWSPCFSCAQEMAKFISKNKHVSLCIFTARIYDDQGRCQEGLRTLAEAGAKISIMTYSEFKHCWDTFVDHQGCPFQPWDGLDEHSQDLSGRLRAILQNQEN
PHOSPHO1 inh: blocks human PHOSPHO1 phosphatase activity. recombinant PHOSPHO1, absorbance phosphatase assay. AID 1565. 290,000 tested, 1.1% active. inhibition, % at 13.3 µM; in the data active means inhibition above about 60%
A3A deaminase: inhibitors of human APOBEC3A DNA deaminase | P31941 | inhibition, % at 20 µM | 330,000 tested, 0.41% active | recombinant A3A, FAM/TAMRA ssDNA deamination fluorescence;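 active means at least 40% inhibition at 20 µM here, with at most 30% in a related deaminase screen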
ALR H2O2 inh: blocks human ALR sulfhydryl oxidase activity; inhibition, % (test concentration not listed); purified ALR, DTT oxidation, H2O2 HRP-luminol luminescence; AID 485317; 290,000 tested, 3.8% active;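 active means mean replicate inhibition above about 79%, with every replicate also reaching it, limit read from the data; inconclusive means only one of the two criteria met; inactive means mean below limit and not every replicate reaching it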
Target sequence (P55789 whole entry, looked up): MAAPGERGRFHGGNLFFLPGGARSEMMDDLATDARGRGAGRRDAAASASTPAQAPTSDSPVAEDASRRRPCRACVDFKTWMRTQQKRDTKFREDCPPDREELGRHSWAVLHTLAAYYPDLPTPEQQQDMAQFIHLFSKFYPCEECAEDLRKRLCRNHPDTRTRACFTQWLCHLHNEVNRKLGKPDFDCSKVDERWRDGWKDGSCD
rCAG binder: binds r(CAG) RNA repeats | 370,000 tested, 1.3% active | inhibition, % at 3 µM | AID 651821 | r(CAG) RNA repeat, TO-PRO-1 dye displacement fluorescence;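 active means inhibition above the plate cutoff, the mean of all test compounds on that plate plus 3 SD, cut at about 35% in these data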;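 further: higher means more dye released from RNA so lower well fluorescence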
rCAG bind conf: r(CAG) RNA repeat binding, confirmation; 4,300 tested, 70% active; TO-PRO-1 dye displacement fluorescence; shares compounds with rCAG binder; inhibition, % at 3 µM;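 active means inhibition above a per-plate cutoff, the mean inhibition of sample wells plus 3 SD, cut at about 35% in these data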;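 further: loss of TO-PRO-1 fluorescence as compound displaces dye from 1x1 AA loop RNA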
DNA CAG counter: DNA CAG dye complex inhibition counter-screen | shares compounds with rCAG binder | d(CAG) DNA oligo TO-PRO-1 dye displacement, fluorescence | inhibition, % at 3 µM | 4,300 tested, 94% active | AID 652068;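 active means inhibition above its plate's cutoff, the mean test-well inhibition plus 3 SD, cut at about 4.8% in these data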;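 further: hits displace the dye from DNA and so lower well fluorescence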
Large screens that a line does not name were inactive (follow-up assays come after a bar, where shown). Compounds with a hit are over-represented: about 5.4% of the library has one in this group of screens.

CSCC[C@@H](Nc1nc(-c2ccccc2)nc2c1oc1ccccc12)C(=O)O	rCAG binder 69.0 | rCAG bind conf 70.8 | DNA CAG counter 24.7
CCOc1ccc(Cn2c(O)cc(=O)[nH]c2=O)cc1	rCAG binder 47 | rCAG bind conf inactive | DNA CAG counter inactive
O=C(OCc1cn([C@H]2CN(C(=O)c3cccs3)[C@@H](c3ccc(Cl)cc3)C[C@@H]2O)nn1)c1ccccc1	none (no result: A3G deaminase, PHOSPHO1 inh, A3A deaminase, ALR H2O2 inh)
CC(C)c1ccc(C2c3[nH]c4ccccc4c3C[C@H]3C(=O)N(c4ccccc4C(=O)N4CCC(C(=O)O)CC4)C(=O)N23)cc1 (some centres not stated)	ALR H2O2 inh 98, rCAG binder 42 | rCAG bind conf 61 | DNA CAG counter 21
COc1ccc(-n2c(COc3ccccc3)nnc2SCC(=O)Nc2ccc3c(c2)OCCO3)cc1	none (no result: aDG glyco act, A3G deaminase, PHOSPHO1 inh, A3A deaminase, ALR H2O2 inh)
CCCCCCCCN1C(=O)[C@@H](CC(=O)N2CCCC2)C[C@@]2(C(=O)OC)C1=C[C@H](C1CCCC1)O[C@@H]2C	none (no result: aDG glyco act, A3G deaminase, PHOSPHO1 inh, A3A deaminase, ALR H2O2 inh)
COc1ccc(NC(=S)N2CCN(C(c3ccccc3)c3ccccc3)CC2)cc1OC	none (no result: ALR H2O2 inh)
C[C@@H]1CN([C@@H](C)CO)C(=O)CCCn2cc(nn2)CO[C@H]1CN(C)C(=O)Nc1ccc2c(c1)OCCO2	none (no result: aDG glyco act, A3G deaminase, PHOSPHO1 inh, A3A deaminase, ALR H2O2 inh)
Cc1nc2ccc(NC(=O)c3ccc(F)cc3Cl)cc2c(=O)[nH]1	none (no result: aDG glyco act, A3G deaminase, PHOSPHO1 inh, A3A deaminase, ALR H2O2 inh)
CC(=O)Nc1cncc(-c2cccc(C(=O)N3CCOCC3)c2)n1	none (no result: A3G deaminase, PHOSPHO1 inh, A3A deaminase, ALR H2O2 inh)
Cc1ccc(C(=O)N(C)[C@H]2C[C@H]3c4[nH]c5c(-c6ccccc6)cccc5c4CCN3C(=O)[C@H]2[C@H](C)O)cc1	none (no result: aDG glyco act, A3G deaminase, PHOSPHO1 inh, A3A deaminase, ALR H2O2 inh)
COc1ccc(NC(=O)CSc2ncnc3sc(C)cc23)cc1	none
Nc1nc2c(c(=O)[nH]1)C(c1cccc3ccccc13)C1=C(N2)c2ccccc2C1=O (configuration not stated)	rCAG binder 78 (no result: A3G deaminase, A3A deaminase, ALR H2O2 inh) | rCAG bind conf 57 | DNA CAG counter 34
COc1ccc(NS(=O)(=O)c2cc([N+](=O)[O-])ccc2NN=Cc2ccccc2OCC(=O)O)cc1	rCAG binder 85 (no result: PHOSPHO1 inh, ALR H2O2 inh) | rCAG bind conf 88 | DNA CAG counter 63
O=C1C(c2cc(=O)c3ccccc3[nH]2)=C(O)c2ccccc21	rCAG binder 63 | rCAG bind conf 36 | DNA CAG counter 8.5
O=C(O)c1ccc(CNS(=O)(=O)c2ccc(Oc3ccccc3Cl)cc2)cc1	rCAG binder 39 | rCAG bind conf inactive | DNA CAG counter 6.6
COc1ccc(CN2C(=O)C(CC(=O)NCCCCc3ccccc3)CC(C(=O)N3CCCCCC3)=C2C)cc1 (configuration not stated)	none (no result: A3G deaminase, PHOSPHO1 inh, A3A deaminase, ALR H2O2 inh)
O=C(CCc1c[nH]c2ccccc12)NC(Cc1ccccc1)C(=O)O (configuration not stated)	rCAG binder 36 | rCAG bind conf inactive | DNA CAG counter inactive
COC(=O)c1ccc(N2NC(=O)/C(=C/c3cc(OC)c(O)c(OC)c3)C2=O)cc1	rCAG binder 41.7 | rCAG bind conf inactive | DNA CAG counter 4.6
COc1cc(C)c(C(=O)Oc2cc(C)c(C(=O)O)c(O)c2C)c(O)c1C(=O)O	none (no result: PHOSPHO1 inh)
COc1cccc(Nc2nc(-c3sc(NC(=O)c4ccco4)nc3C)cs2)c1	rCAG binder 36.6 | rCAG bind conf inactive | DNA CAG counter 16.6
CCCCCCCCN1C(=O)[C@@H](CC(=O)NCc2cccc(C(F)(F)F)c2)C[C@@]2(C(=O)OC)C1=C[C@H](C1CCCC1)O[C@@H]2C	none (no result: aDG glyco act, A3G deaminase, PHOSPHO1 inh, A3A deaminase, ALR H2O2 inh)
Cc1nnc(SCC(=O)NC(=O)NCc2ccco2)s1	none
Cc1ccc(NC2=C/C(=N/S(=O)(=O)c3cccs3)c3ccccc3C2=O)cc1	none
O=C(Cn1cc2c(n1)CCCCC2)NCc1ccccc1	rCAG binder 41 (no result: ALR H2O2 inh) | rCAG bind conf inactive | DNA CAG counter inactive
CCc1nc2c(OCc3cccc(Cl)c3)cccn2c1N(C)C(=O)c1ccncc1	none (no result: A3G deaminase, PHOSPHO1 inh, A3A deaminase, ALR H2O2 inh)
Cc1ccc(CN2CCCCC(NC(=O)c3ccc(Br)cc3)C2=O)cc1 (configuration not stated)	none (no result: aDG glyco act, A3G deaminase, PHOSPHO1 inh, A3A deaminase, ALR H2O2 inh)
CC(=O)N(CC#CCN(C(C)=O)c1ccccc1)c1ccccc1	none (no result: A3G deaminase, PHOSPHO1 inh, A3A deaminase, ALR H2O2 inh)
COc1ccc(CNC(=O)OC2CC3CC2[C@H]2CCCCN2C3)cc1 (some centres not stated)	none (no result: aDG glyco act, A3G deaminase, PHOSPHO1 inh, A3A deaminase, ALR H2O2 inh)
CC(C)(C)c1ccc(C(=O)CC(Sc2ccc(Cl)cc2)C(=O)O)cc1 (configuration not stated)	ALR H2O2 inh 98, rCAG binder 41 | rCAG bind conf 52 | DNA CAG counter 18
CCC(C(=O)Nc1ccc(C(=O)O)cc1NC(=O)C(CC)c1ccccc1)c1ccccc1 (configuration not stated)	rCAG binder 63.3 | rCAG bind conf 56.9 | DNA CAG counter 22.8
O=C1CC(=O)N(Cc2ccco2)C(=O)N1	rCAG binder 35 (no result: ALR H2O2 inh) | rCAG bind conf 36 | DNA CAG counter 13
COC(=O)[C@]12C[C@H](CC(=O)N3CCCCC3)C(=O)N(CCc3ccc(OC)c(OC)c3)C1=C[C@H](C(C)(C)C)O[C@@H]2C	none (no result: aDG glyco act, A3G deaminase, PHOSPHO1 inh, A3A deaminase, ALR H2O2 inh)
COc1cc(/C=C/C(=O)Nc2ccc(S(=O)(=O)Nc3onc(C)c3C)cc2)cc(OC)c1OC	rCAG binder 53 (no result: A3G deaminase, PHOSPHO1 inh, A3A deaminase, ALR H2O2 inh) | rCAG bind conf 51 | DNA CAG counter 19
Cc1cccc(C(=O)Nc2nnc(S(=O)(=O)N(C)Cc3ccco3)s2)c1	ALR H2O2 inh 94, rCAG binder 37 | rCAG bind conf 37 | DNA CAG counter 13
COc1cccc(C2C=C(c3ccc(Br)s3)Nc3ncnn32)c1OC (configuration not stated)	none (no result: rCAG binder)
CCOC(=O)C1=C(C)N=c2s/c(=C/c3cccc(OCC(=O)O)c3)c(=O)n2C1c1ccc(F)cc1 (configuration not stated)	rCAG binder 71 (no result: aDG glyco act, ALR H2O2 inh) | rCAG bind conf 76 | DNA CAG counter 38
N#CCc1nc2ccc(S(=O)(=O)N3CCOCC3)cc2s1	rCAG binder 43.5 | rCAG bind conf inactive | DNA CAG counter 15.0
COC(=O)Cc1csc(Nc2ccccc2)n1	none (no result: ALR H2O2 inh)
C[C@@H]1CN([C@@H](C)CO)S(=O)(=O)c2ccc(Br)cc2O[C@H]1CN(C)Cc1ccccn1	none (no result: A3G deaminase, PHOSPHO1 inh, A3A deaminase, ALR H2O2 inh)
CCOc1ccc(Br)cc1S(=O)(=O)NCC(c1ccc(OC)cc1)N1CCOCC1 (configuration not stated)	none (no result: A3G deaminase, PHOSPHO1 inh, A3A deaminase, ALR H2O2 inh)
CCCCc1c(-c2ccccc2OC)ncn1Cc1ccc(F)cc1F	none (no result: aDG glyco act, A3G deaminase, PHOSPHO1 inh, A3A deaminase, ALR H2O2 inh)
COc1cccc(C(=O)Oc2ccc(/C=N/Nc3ccc(C(=O)O)cc3)cc2OC)c1	rCAG binder 70 (no result: ALR H2O2 inh) | rCAG bind conf 67 | DNA CAG counter 25
COc1ccc(/C=N/NC(=O)c2ccc(O)cc2O)cc1CSc1ccccn1	rCAG binder 35.9 | rCAG bind conf inactive | DNA CAG counter 12.0
